Compound activity from PubChem.
PRMT1 inh – blocks human protein arginine methyltransferase 1; AID 652257; recombinant PRMT1, activity-based probe fluorescence polarization; Q99873; inhibition, % at 2.79 µM; 1.3% of 370,000 active;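 active means inhibition above about 21% made by adding two undisclosed values, limit read from the data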
LANA-H2B inh – blocks KSHV LANA binding to histone H2A/H2B; Q9QR71; cell-free LANA-H2A/H2B peptide, fluorescence polarization; inhibition, % (no concentration beside the values); 0.6% of 320,000 active; AID 2629; in the data active means inhibition mostly above about 10%, no sharp cut-off; inactive means mostly below about 6.7%
ABHD5-PLIN5 inh – ABHD5-PLIN5 protein interaction inhibition. Split G. princeps luciferase complementation, luminescence, 4 h. inhibition, % at 4 µM. 0.78% of 360,000 active. AID 602281;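 active means inhibition above the mean inhibition across every tested compound plus 3 SD, cut at about 22% in these data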;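 further: 0% = DMSO only wells and the 100% control is not disclosed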
Rtt109 HAT inh – C. albicans Rtt109 histone acetyltransferase inhibition | Q5AAJ8 | purified Rtt109/Vps75, ThioGlo CoA-SH fluorescence, 4 h | inhibition, % at 34.9 µM | 0.16% of 330,000 active;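 active means inhibition of at least 50% in every replicate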
Target sequence (Q5AAJ8 whole entry, looked up): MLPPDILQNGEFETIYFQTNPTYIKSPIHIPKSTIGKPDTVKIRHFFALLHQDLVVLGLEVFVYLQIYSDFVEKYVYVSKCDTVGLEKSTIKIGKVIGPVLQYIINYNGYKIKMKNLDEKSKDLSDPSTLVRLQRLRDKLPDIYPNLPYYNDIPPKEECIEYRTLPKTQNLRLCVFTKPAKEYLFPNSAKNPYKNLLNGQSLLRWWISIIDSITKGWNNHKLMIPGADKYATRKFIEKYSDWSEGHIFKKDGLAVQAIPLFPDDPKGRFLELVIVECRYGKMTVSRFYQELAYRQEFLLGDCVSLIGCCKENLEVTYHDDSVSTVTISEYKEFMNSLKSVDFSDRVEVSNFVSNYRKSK
ALR inh – blocks human ALR sulfhydryl oxidase activity | P55789 | purified ALR, DTT oxidation, H2O2 HRP-luminol luminescence | inhibition, % (no concentration beside the values) | 3.8% of 290,000 active | AID 485317;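 active means mean replicate inhibition above about 79%, with every replicate also reaching it, limit read from the data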
Target sequence (P55789 whole entry, looked up): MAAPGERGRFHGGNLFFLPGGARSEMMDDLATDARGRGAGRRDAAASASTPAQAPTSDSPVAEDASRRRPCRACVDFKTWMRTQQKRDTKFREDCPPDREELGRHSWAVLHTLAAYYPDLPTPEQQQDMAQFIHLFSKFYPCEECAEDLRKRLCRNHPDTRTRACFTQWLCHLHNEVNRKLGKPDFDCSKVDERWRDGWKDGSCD
rCAG binder-1 – molecules binding r(CAG) RNA repeats; r(CAG) RNA repeat, TO-PRO-1 dye displacement fluorescence; inhibition, % at 3 µM; 1.3% of 370,000 active;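 active means inhibition above the plate cutoff, the mean of all test compounds on that plate plus 3 SD, cut at about 35% in these data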;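 further: 0% = DMSO alone and 100% = 100 µM mitoxantrone as full dye displacement; higher means more dye released from RNA so lower well fluorescence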
rCAG binder conf – r(CAG) RNA repeat binding, confirmation. shares compounds with rCAG binder-1. AID 652065. inhibition, % at 3 µM. TO-PRO-1 dye displacement fluorescence. 70% of 4,300 active;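 active means inhibition above a per-plate cutoff, the mean inhibition of sample wells plus 3 SD, cut at about 35% in these data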;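 further: loss of TO-PRO-1 fluorescence as compound displaces dye from 1x1 AA loop RNA; 0% = DMSO only wells and 100% = 100 µM mitoxantrone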
dCAG dye counter – DNA CAG dye complex inhibition counter-screen; inhibition, % at 3 µM; d(CAG) DNA oligo TO-PRO-1 dye displacement, fluorescence; shares compounds with rCAG binder-1; 94% of 4,300 active; AID 652068;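 active means inhibition above its plate's cutoff, the mean test-well inhibition plus 3 SD, cut at about 4.8% in these data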;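 further: 0% = DNA dye mix with DMSO and 100% = 100 µM mitoxantrone; hits displace the dye from DNA and so lower well fluorescence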
DNA CAG DR – DNA CAG dye complex inhibition, dose response counter-screen; shares compounds with rCAG binder-1; DNA CAG/GTC duplex TO-PRO-1 dye displacement fluorescence; IC50, µM; 20% of 250 active; AID 686960; in the data active means IC50 below about 10 µM
dCAG DNA bind – DNA CAG dye complex inhibition, late stage dose response; shares compounds with rCAG binder-1; d(CAG) DNA duplex TO-PRO-1 dye displacement, fluorescence; IC50, µM; 80% of 30 active; AID 720649
rCAG binder-2 – binds r(CAG) RNA repeats in late stage dose response; 100% of 30 active; IC50, µM; r(CAG) RNA TO-PRO-1 dye displacement, fluorescence; shares compounds with rCAG binder-1
Starred values were filed as active, the others as inactive; i = inactive; x = no result given. Sampled rows, rich in hits. Any-hit rate of the full collection: about 5.9%. Unless noted, how the calls were made is not given here.

SMILES	PRMT1 inh	LANA-H2B inh	ABHD5-PLIN5 inh	Rtt109 HAT inh	ALR inh	rCAG binder-1	rCAG binder conf	dCAG dye counter	others
Cc1cc(NS(=O)(=O)c2ccc(NC(=O)CSc3nnc(SCc4ccc(Cl)cc4)s3)cc2)nc(C)n1	3	x	x	x	x	59*	58*	20*
Cn1c(SCC(=O)Nc2ccccc2)nc(O)cc1=O	-1	-1	5	-1	99*	37*	7	5.0*
NS(=O)(=O)c1ccc(CCNC(=O)c2ccc3c(c2)N(Cc2ccccc2)CCS3)cc1	0	0	0	-11	18	7	x	x
C=CCN1C(=O)/C(=C/c2ccc(OCC(=O)O)cc2)S/C1=N/c1nccs1	-2	0	-1	23	x	56*	57*	17*
Cc1nc2ccccc2c(=O)n1/N=C/c1ccc(O)c(O)c1O	16	-2	-15	0	98*	44*	51*	19*
Cc1ccc(OCC(=O)NC(=S)Nc2ccc(S(=O)(=O)Nc3cc(C)on3)cc2)c(Br)c1	0	-4	-3	2	-8	6	x	x
CCCn1c(N)c(C(=O)CSc2nnc(N)s2)c(=O)[nH]c1=O	-1	-1	4	-1	0	0	x	x
O=C(O)c1cccc(NC(=S)NC(=O)C(c2ccccc2)c2ccccc2)c1	0	0	6	19	6	45*	34	9.3*
COc1ccc2[nH]c(C(=O)O)c(NS(=O)(=O)c3ccc(C)c(C)c3)c2c1	1	-3	-1	-10	97*	44*	24	5.9*
COc1cccc(NC(=O)c2ccccc2-c2ccccc2C(=O)O)c1	-2	0	-5	-1	-6	2	x	x
COc1ccc(-n2c(SCC(=O)Nc3ccc(S(=O)(=O)Nc4nccs4)cc3)nnc2-c2cccs2)cc1	4	x	x	x	x	73*	72*	33*	DNA CAG DR=i
CCCc1cc(C(N)=O)c(NC(=O)c2cc(C)on2)s1	x	0	1	11	3	x	x	x
O=C(NCc1ccccc1)O[C@H]1CC[C@@]23CCCN2C(=O)CCC[C@H]3C1	-2	x	x	x	x	x	x	x
O=C(Nc1ccc(Cl)c(Cl)c1)Nc1ccccc1NS(=O)(=O)c1cccs1	-2	2	-4	-7	28	42*	33	9.4*
O=C(/C=C/c1ccc(Cl)cc1)NC(=S)Nc1ccccc1C(=O)O	13	8	7	39	19	35*	33	9.1*
CCn1c2ccccc2c2nnc(SCc3ccccc3)nc21	-1	2	9	-3	-2	5	x	x
COc1ccccc1COc1ccc2c(C)c(CC(=O)O)c(=O)oc2c1C	-3	1	-4	-3	1	37*	39*	10*
CC(=O)c1cccc(NC(=O)C2Cc3c(-c4cccc(F)c4)ccnc3O2)c1 (stereo not drawn)	2	x	-9	x	x	4	x	x
CCC(C(=O)OCC(=O)Nc1ccc(SC(F)F)cc1)c1ccccc1 (stereo not drawn)	-1	x	-12	x	x	-1	x	x
Cc1cc(Br)c2c(c1)/C(=C/C(=O)c1cccs1)C(=O)N2	4	-5	10	x	17	19	x	x
CCN(c1ccc(OC)cc1)S(=O)(=O)c1nnc(NC(=O)COc2ccc(F)cc2)s1	-1	-2	-2	-21	-7	56*	57*	21*	DNA CAG DR=>30;dCAG DNA bind=5.5*;rCAG binder-2=1.8*
CCOC(=O)c1cc2cc(CC(=O)c3ccc(OCC)cc3O)ccc2o1	0	-1	0	-19	x	3	x	x
Cc1cc(S(=O)(=O)Nc2nc(CN3CCOCC3)nc3sc4c(c23)CCC4)ccc1F	3	2	0	5	23	54*	49*	14*
CCOC(=O)C1=CCN(S(=O)(=O)c2ccccc2C)C1c1ccc(Cl)c(Cl)c1 (stereo not drawn)	-1	x	-8	x	x	3	x	x
Cc1ccc(S(=O)(=O)Nc2c(C(=O)O)[nH]c3ccccc23)c(C)c1	1	5	-1	-1	98*	58*	30	7.3*
SMILES	PRMT1 inh	LANA-H2B inh	ABHD5-PLIN5 inh	Rtt109 HAT inh	ALR inh	rCAG binder-1	rCAG binder conf	dCAG dye counter	others
CCc1ccc(/C=C/C(=O)c2ccc(N3CCOCC3)cc2)cc1	-1	5	6	-1	3	0	x	x
CCc1ccc(CCC(=O)N2CCN(S(=O)(=O)c3ccc(Br)cc3)CC2)cc1	-3	x	-3	x	x	4	x	x
CCc1nnc(NS(=O)(=O)c2ccc(NC(=O)c3cccc(Br)c3)cc2)s1	8	9	-5	7	x	73*	53*	19*
Cc1ccc(S(=O)(=O)C(C#N)c2nc3ccccc3nc2OCCO)cc1 (stereo not drawn)	-3	0	1	4	0	62*	52*	15*
CCCOc1ccc(-c2c(C(=O)N/N=C/C3CCCCC3)nnn2-c2nonc2N)cc1	3	0	-3	-7	-2	8	x	x
COc1cc(/C=C2\SC(=S)N(NS(=O)(=O)c3ccccc3)C2=O)cc(OC)c1OC	9	-2	4	30	x	65*	65*	27*
Cn1ccc2c(-c3ccc(C(=O)O)cc3)cc3c(c21)C1CCC3O1 (stereo not drawn)	-1	x	3	x	x	4	x	x
CCOc1ccc(-n2c(SCC(=O)Nc3ccc(S(=O)(=O)Nc4nccs4)cc3)nnc2-c2ccccc2)cc1	2	x	x	x	x	80*	72*	38*
COC(=O)[C@]12C[C@H](CC(=O)NCCc3ccccc3OC)C(=O)N(Cc3ccc(Cl)cc3Cl)C1=C[C@H](C1CCCC1)O[C@@H]2C	-1	x	x	x	x	7	x	x
COc1ccc2[nH]cc(CCNC(=O)C3CCCNC3=O)c2c1 (stereo not drawn)	1	2	5	8	12	0	x	x
CCOc1ccccc1Nc1nnc(SCC(=O)Nc2ccc3[nH]c(=O)[nH]c3c2)s1	12	-2	0	-2	x	12	x	x
